{
  "source": "PubChem BioAssay (Tox21)",
  "note": "Inconclusive results are not listed. A number with no mark means an inactive call. Calls come from the whole dose curve; as a rule, active = well fitted cell-killing curve with a large enough effect in the repeat runs; inconclusive = weak or mixed curves, or effect the other way; inactive = no such curve, though single readings can be large or run the other way. % is set by controls: 0 for no effect and ±100 for the full control effect.",
  "data": [
    {"test": "qHTS assay for small molecule activators of the heat shock response signaling pathway - cell viability counter screen (AID 743209); note: nearly all actives have a fitted effect of over 50% in size", "details": "HSE-bla HeLa viability, CellTiter-Glo luminescence, 5 h; series mostly up to 62.6 µM; activity change, negative = cytotoxicity: at the top concentration", "excerpt": "U.S. Tox21 Program National Center for Advancing Translational Sciences [NCATS] NIH Chemical Genomics Center [NCGC] U.S. Environmental Protection Agency [EPA] National Institutes of Environmental Health Sciences [NIEHS] National Toxicology Program [NTP] U.S. Food and Drug Administration [FDA] Tox21 Assay Overview: Various chemicals, environmental and physiological stress conditions may lead to the activation of heat shock response/ unfolded protein response (HSR/UPR). There are three heat shock transcription factors (HSFs) (HSF-1, -2, and -4) mediating transcriptional regulation of the human HSR. To identify the compounds that activate HSR signaling, HSE-bla HeLa cell line (Invitrogen, Carlsbad, CA, USA) containing a beta-lactamase reporter gene under the control of the heat shock response elements was used to screen Tox21 10K compound library. The cytotoxicity of the Tox21 compound library against the HSE-bla HeLa cell line was tested in parallel by measuring the cell viability using CellTiter-Glo assay (Promega, Madison, WI) in the same wells.\nTox21 Assay Protocol Summary: The CellSensor HSE-bla HeLa cells (Invitrogen, Carlsbad, CA, USA) were dispensed at 1500 cells/6uL/well into 1536-well black wall/clear bottom plates using a Multidrop combi (Thermo Fisher Scientific, Waltham, MA) dispenser. After the assay plates were incubated at 37 C and 5% CO2 overnight, 23 nL of compounds dissolved in DMSO, positive controls or DMSO only was transferred to the assay plate by a Pintool station (Kalypsys, San Diego, CA). The plates were incubated at 37 C for 5 h. After 1 uL of LiveBLAzerTM B/G FRET substrate was added using a Flying Reagent Dispenser (FRD, Beckman Coulter, Indianapolis, IN, USA), the plates were incubated at room temperature for 2.5 h, and fluorescence intensity was measured by an Envision plate reader (PerkinElmer, Shelton, CT). For cell viability readout that measures cytotoxicity, 3 ul/well of CellTiter-Glo reagent was added into the assay plates using a FRD. After 30 min incubation at room temperature, the luminescence intensity in the plates was measured using a ViewLux (PerkinElmer) plate reader.", "values": [
      {"smiles": "C=CCOCC(CO)(COCC=C)COCC=C", "activity change, negative = cytotoxicity": "2.65%"},
      {"smiles": "C=COCCOCCOC=C", "activity change, negative = cytotoxicity": "-0.455%"},
      {"smiles": "CCCCC(CC)COC(=O)c1ccccc1", "note": "(stereo not given)", "activity change, negative = cytotoxicity": "6.09%"},
      {"smiles": "CN[C@@H]1[C@H](O)[C@H](NC)[C@H]2O[C@@]3(O)C(=O)C[C@@H](C)O[C@H]3O[C@@H]2[C@H]1O", "activity change, negative = cytotoxicity": "-5.26%"},
      {"smiles": "CNC(=O)NC", "activity change, negative = cytotoxicity": "-4.64% [at 81.1 µM]"},
      {"smiles": "CCCCCC1CCCC(=O)O1", "note": "(stereo not given)", "activity change, negative = cytotoxicity": "-5.6%"},
      {"smiles": "CCC(O)C(C)(C)C", "note": "(stereo not given)", "activity change, negative = cytotoxicity": "14.7% [at 81.1 µM]"},
      {"smiles": "Nc1ccnc(=O)[nH]1", "activity change, negative = cytotoxicity": "7.65%"},
      {"smiles": "CCOC(=O)C(C)(C)C", "activity change, negative = cytotoxicity": "1.39% [at 81.1 µM]"},
      {"smiles": "CC(=O)OCCCc1ccccc1", "activity change, negative = cytotoxicity": "-0.359%"},
      {"smiles": "COc1ccc(NS(=O)(=O)c2ccc(N)cc2)nn1", "activity change, negative = cytotoxicity": "-3.42%"},
      {"smiles": "CCOC(=O)C(=O)c1csc(NC=O)n1", "activity change, negative = cytotoxicity": "6.99%"},
      {"smiles": "CCCCCC1Nc2cc(C(F)(F)F)c(S(N)(=O)=O)cc2S(=O)(=O)N1", "note": "(stereo not given)", "activity change, negative = cytotoxicity": "5.91%"},
      {"smiles": "CCN(Cc1cccc(S(=O)(=O)O)c1)c1ccccc1", "activity change, negative = cytotoxicity": "-2.65%"},
      {"smiles": "Cc1cc(O)c2c(c1)C(=O)c1cccc(O)c1C2=O", "activity change, negative = cytotoxicity": "-9.46%"},
      {"smiles": "O=C(COCCOCCOCC(=O)Nc1c(I)cc(I)c(C(=O)O)c1I)Nc1c(I)cc(I)c(C(=O)O)c1I", "activity change, negative = cytotoxicity": "2.37%"},
      {"smiles": "CC(C)COC(=O)/C=C/c1ccccc1", "activity change, negative = cytotoxicity": "-0.264%"},
      {"smiles": "O=C(O)c1c(Cl)ccc(Cl)c1Cl", "activity change, negative = cytotoxicity": "-2.8%"},
      {"smiles": "O=C(O)/C=C/c1ccccc1", "activity change, negative = cytotoxicity": "9.14%"},
      {"smiles": "CCCCOC(=O)[C@@H](C)Oc1ccc(Oc2ccc(C(F)(F)F)cn2)cc1", "activity change, negative = cytotoxicity": "-5.08% [at 81.1 µM]"},
      {"smiles": "CCCOCCOCCOCCO", "activity change, negative = cytotoxicity": "-7.17%"},
      {"smiles": "c1ccccc1", "activity change, negative = cytotoxicity": "11.9%"},
      {"smiles": "C=C(C)C(=O)OC", "activity change, negative = cytotoxicity": "-4.32%"},
      {"smiles": "CCC(=O)OCCC(C)CCC=C(C)C", "note": "(stereo not given)", "activity change, negative = cytotoxicity": "14.7%"},
      {"smiles": "CCN1CN(CC)CN(CC)C1", "activity change, negative = cytotoxicity": "-1.26%"},
      {"smiles": "Cc1c(C(C)C)c(=O)n(-c2ccccc2)n1C", "activity change, negative = cytotoxicity": "10.9%"},
      {"smiles": "SCCSCCS", "activity change, negative = cytotoxicity": "0.255%"},
      {"smiles": "NCCc1ccn[nH]1", "activity change, negative = cytotoxicity": "8.05%"},
      {"smiles": "C[CH2][Ge]([Cl])([CH2]C)[CH2]C", "activity change, negative = cytotoxicity": "-6.34% [at 81.1 µM]"},
      {"smiles": "OC(CCN1CCCCC1)(c1ccccc1)c1ccccc1", "activity change, negative = cytotoxicity": "6.48%"},
      {"smiles": "O=C(O)c1ccccc1C(=O)Nc1ccc(S(=O)(=O)Nc2nccs2)cc1", "activity change, negative = cytotoxicity": "-0.278%"},
      {"smiles": "CCN(CC)C(=O)C1CN2CCc3cc(OC)c(OC)cc3C2CC1OC(C)=O", "note": "(stereo not given)", "activity change, negative = cytotoxicity": "7.05%"},
      {"smiles": "O=c1[nH]c(=O)c2ccccc2o1", "activity change, negative = cytotoxicity": "-1.71%"},
      {"smiles": "C[Si]1(C)N[Si](C)(C)N[Si](C)(C)N1", "activity change, negative = cytotoxicity": "4.6%"},
      {"smiles": "O=S(=O)(O)CCO", "activity change, negative = cytotoxicity": "10.6% [at 81.1 µM]"},
      {"smiles": "CCNC(=O)/C=C/c1cccc(Br)c1", "activity change, negative = cytotoxicity": "6.56%"},
      {"smiles": "Cc1ccccc1C(=O)N1CC/C(=N\\OS(=O)(=O)O)c2ccc(Cl)cc21", "activity change, negative = cytotoxicity": "-10.7%"},
      {"smiles": "O=C(c1ccc2c(c1)C(=O)OC2=O)c1ccc2c(c1)C(=O)OC2=O", "activity change, negative = cytotoxicity": "-7.3%"},
      {"smiles": "CN(C)CCCNCCC#N", "activity change, negative = cytotoxicity": "4.49%"},
      {"smiles": "CCOC(=O)CC(CC(=O)OCC)(OC(C)=O)C(=O)OCC", "activity change, negative = cytotoxicity": "-3.1%"}
    ]}
  ]
}
